Compounds without any hit were thinned out: in the full panel of roughly 83,000, 20% have a hit.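 The test compound was applied at a single concentration to cells in 96-well plates for 48 hours, and percent growth was recorded.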 Unmarked numbers belong to inactive results. Activity calls are given as the source filed them. The calls were made as follows: active = growth percent below 10; inactive = the rest.
Assays:
Assay in all cases: NCI-60 one-dose screen, 48 h (100 = growth as untreated, 0 = no growth, -100 = all killed)
Settings in all cases: 10 µM unless noted
T-47D breast = tested on: T-47D breast
BT-549 breast = tested on: BT-549 breast
MDA-MB-435 melanoma = tested on: MDA-MB-435 melanoma
SW-620 colon = tested on: SW-620 colon
MCF7 breast = tested on: MCF7 breast
HCT-116 colon = tested on: HCT-116 colon
HCC-2998 colon = tested on: HCC-2998 colon
KM12 colon = tested on: KM12 colon

Row | SMILES | growth (T-47D breast) | growth (BT-549 breast) | growth (MDA-MB-435 melanoma) | growth (SW-620 colon) | growth (MCF7 breast) | growth (HCT-116 colon) | growth (HCC-2998 colon) | growth (KM12 colon)
1 | COc1ccc(CNCCCN2C(=O)c3ccc4c5c(ccc(c35)C2=O)C(=O)N(CCCNCc2ccc(OC)c(OC)c2OC)C4=O)c(OC)c1OC | -40.1% (active) | -90.5% (active) | -87.5% (active) | -94.6% (active) | -85% (active) | -71.2% (active) | -92.8% (active) | -89.9% (active)
2 | OCCN1CCCN(CCCN2c3ccccc3Sc3ccc(C(F)(F)F)cc32)CC1 | 60.7% | 72.3% | -29.2% (active) | 67.7% | 39.2% | 29.2% | -42.4% (active) | 54.7%
3 | COc1cc2c(c3c1c(=O)c1cccc(F)c1n3C)C=CC(C)(C)O2 | 89.2% | 100% | 94.9% | 113% | 44.6% | 92.8% | 101% | 76.6%
4 | Cc1nnc(/N=C2\NC(=O)/C(=C/C=C/c3ccccc3)S2)s1 | 53.8% | 52.2% | 16.3% | 74.1% | 39.9% | 36.9% | 67% | 42.7%
5 | Cc1ccc([C@@H]2C[C@H](O)Cc3ccccc3N2)s1 | 99.1% | 110% | 103% | 101% | 107% | 116% | 101% | 109%
6 | O=C(/C=C/c1ccc(Br)cc1)c1ccccc1 | 74.8% | 95.8% | 87.6% | 65.6% | 8.28% (active) | 61.6% | 99.4% | 39.6%
7 | O=C(CCl)NC1c2ccccc2Oc2ccccc21 | 65.9% | 55.2% | 62.7% | 57.1% | 45.8% | 45.9% | 111% | 82.6%
8 | CCCCCCC(=O)C(C)C | 110% | 102% | 103% | 106% | 102% | 101% | 105% | 103%
9 | CCCCCCCCCCN1CC2CCCCC2C1 (stereo unspecified) | 56.7% | 69% | 91.3% | 74.2% | 65% | 53.6% | 82.9% | 65.3%
10 | O=C1C(=O)c2ccccc2C(O)=C1CCCc1ccc(C2CCCC2)cc1 | 59.8% | 40.3% | 42% | 24.3% | 33.3% | 16.6% | 36.7% | 27.6%
11 | CCCCCCCCc1ccc(CCC(N)(CO)CO)cc1 | 34% | 73.5% | -43.6% (active) | -83.8% (active) | -69% (active) | -69.8% (active) | -85.6% (active) | -66.5% (active)
12 | COc1ccc(Nc2c3ccccc3nc3ccccc23)cc1 | 30.6% | 42.2% | 31.3% | 24.2% | 11.5% | 13% | 46% | 37.6%
13 | C[C@H]1C[C@@H](n2cnc3c(N)nccc32)[C@H](O)[C@@H]1O | 102% | 93.7% | 113% | 87.2% | 90.1% | 86.8% | 101% | 80.8%
14 | CCCCCCCCCCCCCCCC[n+]1cccc(C#N)c1 | 49.2% | 90.3% | 73.3% | 35.6% | 38.5% | 24% | 65.2% | 44.4%
15 | Oc1ccc(Br)cc1/C=N/NC(=S)NC12CC3CC(CC(C3)C1)C2 | -4.11% (active) | 64.3% | 18.6% | -24.8% (active) | -17.4% (active) | 8.08% (active) | -8.19% (active) | -24.6% (active)
16 | Cc1ccc(CC(=O)O)c(C)c1 | 97.1% | 119% | 108% | 102% | 95.7% | 107% | 89.8% | 105%
17 | CCCCCCCCCC(C)NC(=O)CCl (stereo unspecified) | 82.6% | 88.8% | 96.3% | 103% | 86.2% | 95.7% | 103% | 101%
18 | Oc1ccccc1\C=N/N=C/C=C/c1ccccc1 | 76.9% | 91.4% | 105% | 106% | 81.4% | 103% | 95.3% | 92.8%
19 | COc1cc(OC)cc(-c2ccc(-c3ccc(C(=N)N)cc3)s2)c1 | -53.6% (active) | -72.4% (active) | -97.5% (active) | -73.7% (active) | -75.2% (active) | -93.3% (active) | -76.5% (active) | -84.9% (active)
20 | CN(C)CCOC(=O)C(C)(C)C | 103% | 112% | 104% | 91.6% | 99.3% | 103% | 110% | 106%
21 | CCCCCCN(CCCCCC)CCC(=O)Nc1ccc(S(=O)(=O)c2ccc(NC(=O)CCN(CCCCCC)CCCCCC)cc2)cc1 | 60% | 87.5% | 90.5% | 84.6% | 68.7% | 61.2% | 32.5% | 89.5%
22 | CC(C)(C)C(=O)CCCCCCCC/C=C/CCCC(O)c1ccco1 (stereo unspecified) | 104% | 105% | 113% | 113% | 105% | 109% | 88.6% | 113%
23 | COC(=O)c1c[n+]([O-])ccc1OC | 114% | 111% | 102% | 109% | 101% | 113% | 104% | 111%
24 | O=C1N/C(=N\c2nnc(-c3ccc(O)cc3)s2)S/C1=C\c1ccccc1O | 97.9% | 97% | 94.4% | 96.1% | 88.4% | 91.7% | 106% | 96.7%
25 | CC(=O)Nc1ccc(S(=O)(=O)Cl)cc1 | 101% | 114% | 115% | 115% | 96% | 111% | 108% | 107%
26 | COCC(=O)NNc1[nH]c(-c2ccc(OC)cc2)cc1C#N | 106% | 113% | 102% | 114% | 108% | 110% | 133% | 104%

Row | SMILES | growth (T-47D breast) | growth (BT-549 breast) | growth (MDA-MB-435 melanoma) | growth (SW-620 colon) | growth (MCF7 breast) | growth (HCT-116 colon) | growth (HCC-2998 colon) | growth (KM12 colon)
27 | COc1ccc(/C=C2\SC(=O)N(Cc3cc(=O)oc4ccc(OC)cc34)C2=O)cc1 | 63.1% | 77.4% | 100% | 106% | 82.5% | 82.8% | 95.4% | 88.9%
28 | CCC(CCCN1C(=O)c2ccccc2C1=O)Nc1cc(OC)cc2cccnc12 (stereo unspecified) | 66.3% | 92.9% | 105% | 95% | 20.8% | 105% | 147% | 110%
29 | CCOC(=O)/C(C#N)=C(/CC)OCC | 100% | 95.2% | 105% | 102% | 94.9% | 92% | 113% | 97.7%
30 | C=CCC(CCC(CC=C)C(=O)OCC)C(=O)OCC (stereo unspecified) | 105% | 96.3% | 104% | 103% | 89.6% | 100% | 113% | 99.8%
31 | COc1cc2ncnc(Nc3ccc4c(cnn4C(=O)Nc4ccccc4)c3)c2cc1OC | 77.7% | 83.4% | 94.7% | 103% | 60.4% | 95.8% | 87.4% | 93.5%
32 | O=P(OCCCl)(OCCCl)C(O)c1ccccc1Cl (stereo unspecified) | 98.2% | 107% | 102% | 111% | 99% | 107% | 106% | 104%
33 | Cc1c(C(N)=O)sc2c1c(=O)n(Cc1ccccc1)c1nnc(S(C)(=O)=O)n21 | 89.4% | 78.9% | 81.7% | 94.3% | 73.3% | 79.6% | 103% | 109%
34 | CCCCCCCCCCCCCCCCNC(=S)N/N=C/c1ccc(O)cc1O | 89.6% | 83.5% | 75.2% | 66.7% | 79.1% | 51.8% | 86.9% | 71.8%
35 | CCCCS(=O)(=O)c1cc(Nc2ccc(O)c3c2C(=O)c2ccccc2C3=O)ccc1C | 75.6% | 91.6% | -85.7% (active) | 103% | 33.8% | 78.7% | 67% | 73.4%
36 | COC1NC(Cl)=C(C#N)C(C#N)(C#N)C1(C)C (stereo unspecified) | 112% | 97% | 124% | 95.9% | 124% | 108% | 113% | 111%
37 | BrCCCOc1ccc(Oc2ccc(OCCCBr)cc2)cc1 | 113% | 91% | 107% | 108% | 97.9% | 102% | 119% | 113%
38 | Cc1ccc(OCCn2ccc(=O)n(CCOc3ccc(Cl)cc3C(=O)c3cc(C)cc(C)c3)c2=O)cc1 | 39.5% | 55.1% | -3.9% (active) | 29.7% | 22.4% | 34.5% | 64.5% | 36.9%
39 | CNCCCNCCCCNCCCN1C(=O)c2ccc3c4c(ccc(c24)C1=O)C(=O)N(CCCNCc1ccccc1OC)C3=O | 8.96% (active) | 57.8% | 1.07% (active) | 19.8% | 7.86% (active) | 11.1% | 31.5% | 12%
40 | CCOC(=O)NNc1[nH]c(-c2ccc(OC)cc2)cc1C#N | 44.1% | 101% | 85% | 107% | 69.2% | 85.4% | 39.1% | 74.7%
41 | Cn1c2c(cc(S(=O)(=O)c3ccccc3)c1=O)CCc1c-2cnn1-c1ccc(Cl)cc1 | -24.2% (active) | -13.8% (active) | 16.2% | 56.7% | -27.7% (active) | 53% | 74.3% | 92.2%
42 | Oc1ccc(N=Nc2ccc(N=Nc3ccccc3)cc2)cc1 | 16.4% | 49% | 19.6% | 44.7% | 22.8% | 33.3% | 17.2% | 27.8%
43 | COC(=O)/C(Br)=C/c1c[nH]c2ccc(Br)cc12 | 72% | 88.7% | 85.7% | 94.4% | 75% | 69.1% | 102% | 92%
44 | COC1(OC)N=C(N)C2(C#N)C3(C(=O)Nc4ccccc43)C12C#N (stereo unspecified) | 95.8% | 62.5% | 91.7% | 94.9% | 86.7% | 81.6% | 103% | 101%
45 | O=c1c(N=Nc2nccs2)c(-c2ccccc2)[nH]n1-c1nc(-c2ccccc2)cs1 | 43.7% | 19% | 26.7% | 40.2% | 59.1% | 26.9% | 42.2% | 28.5%
46 | CCCC[N+](C)(N)CCCC | 87.9% | 90.9% | 102% | 101% | 97.7% | 97.7% | 111% | 105%
47 | COc1cc2ncnc(-n3ncc4cc(NC(=O)Nc5ccccc5)ccc43)c2cc1OC | -7.28% (active) | 24.9% | 31.6% | 49.5% | -20.3% (active) | 6.38% (active) | 34.1% | 4.62% (active)
48 | COc1cc(Cn2ccc3c2-c2oncc2CC3)cc(OC)c1 | 32.2% | 32.9% | -37% (active) | 18% | 6.18% (active) | 14.7% | 61.6% | 24.5%
49 | O=C(/C(Br)=C/c1ccccc1)c1ccccc1 | -31.7% (active) | 95.8% | -11.2% (active) | -77.3% (active) | 0.441% (active) | -100% (active) | 94% | 53.3%
50 | COc1nc(OC)nc(-c2cc(-c3cc(OC)c(OC)c(OC)c3)no2)n1 | 103% | 120% | 111% | 102% | 93.7% | 105% | 112% | 102%
51 | COc1ccc(/C=C(/C(=O)N2CCCCC2)c2cc(OC)c(OC)c(OC)c2)cc1 | 45.8% | 53.6% | -51.3% (active) | 23.2% | 18.2% | 17.6% | 46.8% | 16%
52 | CC#Cc1nc(Nc2cc(C)[nH]n2)c2ccccc2n1 | 2.69% [100 µM] (active) | -61.9% [100 µM] (active) | -44.4% [100 µM] (active) | -1.25% [100 µM] (active) | 6.03% [100 µM] (active) | -15.7% [100 µM] (active) | -86.3% [100 µM] (active) | -74.6% [100 µM] (active)

From PubChem BioAssay (NCI)
